Results as given in PubChem BioAssay (NCATS).
“And” between values parts separate entries of the source, which are not always exact repeats. Equal values may be shown once. Results filed as inconclusive are left out. The source made the active and inactive calls. Unless noted, calls come from the whole dose curve; as a rule, active = well fitted curve in the direction sought with a large enough effect; inconclusive = small, poorly fitted or top-dose-only effect, or another doubt; inactive = no such curve, though single readings can be large; an effect the other way counts as inactive or inconclusive. Where a SMILES comes first, the peptide text is derived from it. The star is where a group is joined. Cbz = O=C(OCc1ccccc1)*; CH2Cl = ClC*

Tests used:
[1] = molecular target: Cytochrome P450 2C9 (Homo sapiens) (UniProt P11712); assay: Cytochrome P450 family 2 subfamily C member 9 (CYP2C9) small molecule antagonists: luciferase biochemical (cell-free) qHTS assay (AID 1645842; active = well fitted curve in the direction sought with a large enough effect in the repeat runs; an effect the other way counts as inactive or inconclusive; note: nearly all actives have a fitted effect of over 55% in size; note: potency is the fitted concentration of half-maximal effect; for activity change, negative = inhibition: % is set by controls: 0 for no effect and ±100 for the full control effect); details: P450-Glo CYP2C9 enzyme assay, luciferin luminescence; series mostly up to 57.4 µM
Method in brief: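 Luminescence, after 20 min with luciferin detection reagent, reflected CYP2C9 turnover during a 1 h NADPH-driven reaction at 37C. Enzyme-substrate mix contained 0.4% bovine serum albumin and was preincubated with compound 10 min at room temperature.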

[2] = Primary qHTS for inhibitors of nuclear receptor binding SET domain protein 2 (NSD2) in an RCH-ACV wild type WT cells (2C) (AID 1645877); details: RCH-ACV NSD2 WT (2C) viability, CellTiter-Glo, 72 h; series mostly up to 44.9 µM; note: nearly all actives have a fitted effect of over 70% in size; note: potency is the fitted concentration of half-maximal effect
[3] = molecular target: Catechol O-methyltransferase (Homo sapiens) (UniProt P21964); assay: Confirmatory Screen for Target Class Profiling of Small Molecule Inhibitors of Methyltransferases (AID 1745852); details: MTase-Glo luminescence, SAH detection, recombinant enzyme; measured here: COMT max response; stronger effect = lower value; for activity change, negative = inhibition: % is set by controls: 0 for no effect and ±100 for the full control effect
[4] = molecular target: Guanidinoacetate N-methyltransferase (Homo sapiens) (UniProt Q14353); assay: as above; details: MTase-Glo luminescence, SAH detection, recombinant enzyme; activity change, negative = inhibition: at 57.3 µM (top of the series) unless noted; series mostly up to 57.3 µM
[5] = molecular target: Nicotinamide N-methyltransferase (Homo sapiens) (UniProt P40261); assay: as above; details: MTase-Glo luminescence, SAH detection, recombinant enzyme; measured here: NNMT max response; stronger effect = lower value
[6] = molecular target: Phenylethanolamine N-methyltransferase (Homo sapiens) (UniProt P11086); assay: as above; details: MTase-Glo luminescence, SAH detection, recombinant enzyme; measured here: PNMT max response; stronger effect = lower value
[7] = molecular target: N-terminal Xaa-Pro-Lys N-methyltransferase 1 (Homo sapiens) (UniProt Q9BV86); assay: Confirmatory qHTS for Inhibitors of N-terminal methyltransferase 1 (NTMT1): MTaseGlo Assay (AID 1645874); details: NTMT1 enzyme, MTase-Glo SAH luminescence; series mostly up to 100 µM;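 note: luminescence from SAH made as NTMT1 methylates SPKRIA peptide using SAM; 0% = DMSO control and -100% = no-enzyme control; nearly all actives have a fitted effect of over 65% in size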
Method in brief: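 Compounds are incubated with 125 nM NTMT1 and 100 uM SAM for 15 min before the SPKRIA peptide (1 uM) starts a 30 min room-temperature methylation. SAH is measured by coupled luciferase luminescence and curves fitted to a Hill equation.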

[8] = Primary qHTS for inhibitors of nuclear receptor binding SET domain protein 2 (NSD2) in an isogenic RCH-ACV NSD2 p.E1099K mutant (9B) (AID 1645876); details: RCH-ACV (leukaemia line) NSD2 E1099K (9B) viability, CellTiter-Glo, 72 h; series mostly up to 44.9 µM; note: nearly all actives have a fitted effect of over 70% in size; note: potency is the fitted concentration of half-maximal effect
[9] = NCATS anti-infectives library activity on HEK293 viability as a counter-qHTS vs the C. elegans viability qHTS (AID 1745854); details: HEK293 viability counter-screen; series mostly up to 41.8 µM;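 note: HEK293 cells exposed to compounds for 24 hr before the viability read; % is set by controls: 0 for no effect and ±100 for the full control effect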
Method in brief: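 HEK293 cells (1,500/well) exposed 24 hr at 37C to 1:5 titrations, up to 41.7 uM final; counter-screen to a C. elegans viability qHTS. Viability by CellTiter-Glo luminescence after 10 min at room temperature; digitonin as control.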

[10] = NCATS anti-infectives library activity on the primary C. elegans qHTS viability assay (AID 1745855; calls by dose curve); details: C. elegans worm area imaging, day 7; series mostly up to 41.8 µM
Method in brief: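 Viability read-out is GFP fluorescence of PE254-GFP-FLuc C. elegans, measured by laser cytometry (488 nm) at day 0, 3 and 7. Ten L1 worms per well were incubated 7 days at 21 °C with compounds and bacterial capsules in S medium.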

Chain of Cytochrome P450 2C9 (Homo sapiens) (P11712 whole entry, looked up): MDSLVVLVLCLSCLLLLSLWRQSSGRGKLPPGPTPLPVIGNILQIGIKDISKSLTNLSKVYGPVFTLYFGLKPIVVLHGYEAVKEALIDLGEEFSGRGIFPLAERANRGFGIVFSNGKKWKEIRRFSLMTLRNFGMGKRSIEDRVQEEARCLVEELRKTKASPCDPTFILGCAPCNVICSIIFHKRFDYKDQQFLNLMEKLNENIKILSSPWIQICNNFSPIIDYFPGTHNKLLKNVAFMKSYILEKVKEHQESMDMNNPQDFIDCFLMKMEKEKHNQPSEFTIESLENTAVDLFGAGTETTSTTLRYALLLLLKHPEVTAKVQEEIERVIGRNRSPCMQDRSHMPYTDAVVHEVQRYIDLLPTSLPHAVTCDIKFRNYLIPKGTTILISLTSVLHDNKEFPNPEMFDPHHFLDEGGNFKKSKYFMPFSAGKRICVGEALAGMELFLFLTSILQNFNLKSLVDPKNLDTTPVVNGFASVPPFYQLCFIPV
Chain of Nicotinamide N-methyltransferase (Homo sapiens) (P40261 whole entry, looked up): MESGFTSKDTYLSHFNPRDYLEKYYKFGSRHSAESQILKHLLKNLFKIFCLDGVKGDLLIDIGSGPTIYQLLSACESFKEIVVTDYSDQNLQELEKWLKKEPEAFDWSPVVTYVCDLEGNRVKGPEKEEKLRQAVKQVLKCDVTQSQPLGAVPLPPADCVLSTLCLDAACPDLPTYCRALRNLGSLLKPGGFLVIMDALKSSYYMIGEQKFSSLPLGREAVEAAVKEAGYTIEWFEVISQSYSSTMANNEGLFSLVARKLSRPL
Chain of Catechol O-methyltransferase (Homo sapiens) (P21964 whole entry, looked up): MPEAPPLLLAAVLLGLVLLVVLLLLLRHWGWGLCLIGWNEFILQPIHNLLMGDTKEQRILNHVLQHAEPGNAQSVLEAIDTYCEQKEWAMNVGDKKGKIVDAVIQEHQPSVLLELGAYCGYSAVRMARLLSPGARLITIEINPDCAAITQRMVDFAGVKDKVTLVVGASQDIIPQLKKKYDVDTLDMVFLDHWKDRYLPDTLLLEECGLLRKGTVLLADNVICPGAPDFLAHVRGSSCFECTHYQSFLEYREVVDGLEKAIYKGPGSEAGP
Chain of Phenylethanolamine N-methyltransferase (Homo sapiens) (P11086 whole entry, looked up): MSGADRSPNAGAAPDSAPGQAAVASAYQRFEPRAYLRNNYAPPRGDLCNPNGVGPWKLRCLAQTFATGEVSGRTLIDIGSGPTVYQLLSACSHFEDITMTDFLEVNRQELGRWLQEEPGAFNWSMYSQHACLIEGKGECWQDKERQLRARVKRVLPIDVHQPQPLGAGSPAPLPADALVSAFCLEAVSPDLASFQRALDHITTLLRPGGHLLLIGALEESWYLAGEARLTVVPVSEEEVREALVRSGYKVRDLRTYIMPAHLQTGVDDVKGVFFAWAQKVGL
Chain of N-terminal Xaa-Pro-Lys N-methyltransferase 1 (Homo sapiens) (Q9BV86 whole entry, looked up): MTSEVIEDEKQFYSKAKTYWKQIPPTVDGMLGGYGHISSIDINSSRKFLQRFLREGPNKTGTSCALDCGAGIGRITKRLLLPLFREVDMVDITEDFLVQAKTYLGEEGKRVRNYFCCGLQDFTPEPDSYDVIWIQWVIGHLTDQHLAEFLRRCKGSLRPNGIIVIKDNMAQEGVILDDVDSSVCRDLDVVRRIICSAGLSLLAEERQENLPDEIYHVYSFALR

Q: What does the source list for `CC(C)(C)c1ccc(C(=O)Nc2cc(Cl)c(Br)cc2C(=O)O)cc1`?
A: Potency [1]: 16.9 µM (active); Potency [2]: 11.5 µM (active); activity [3]: -14%; activity change, negative = inhibition [4]: -8.07%; activity [5]: -40.5%; activity [6]: -22%

Q: For `Fc1ccc2c(CCNCc3cccc(OCC(F)(F)C(F)F)c3)c[nH]c2c1`, which Potency [1] is on record?
A: 9.52 µM (active)

Q: What about the activity [3] of the same compound?
A: -0.052%

Q: What about the activity change, negative = inhibition [4] of the same compound?
A: 0.441%

Q: What about the activity [5] of the same compound?
A: -8.62%

Q: And the activity [6]?
A: -13.2%

Q: What does the source list for `C=CC(=O)N1CCN(C(=O)CNc2cc(-c3ccccc3Cl)c(Cl)cc2OC)CC1`?
A: Potency [1]: 3.01 µM (active); Potency [2]: 16.3 µM (active)

Q: With `C/C=C/C=C/C=C/C(=O)O[C@@H]1C=C2COC(=O)[C@]2(O)[C@@]2(C)CCCC(C)(C)[C@H]12` as the compound, how does the Potency [7] read?
A: inactive

Q: What about the Potency [8] of the same compound?
A: 2.82 µM (active)

Q: For `CCn1c(-c2nonc2N)nc2c(C#CCO)ncc(OCCCN)c21`, which Potency [1] is on record?
A: inactive

Q: What about the Potency [2] of the same compound?
A: 5.78 µM (active)

Q: For `O=C(Nc1cc(C(F)(F)F)ccc1N1CCCCC1)c1ccncc1`, which Potency [1] is on record?
A: 2.13 µM (active)

Q: What about the outcome [9] of the same compound?
A: inactive

Q: What about the Potency [10] of the same compound?
A: inactive

Q: For `CN(C)CCC(CSc1ccccc1)Nc1ccc(S(=O)(=O)NC(=O)c2ccc(N3CCN(Cc4ccccc4-c4ccc(Cl)cc4)CC3)cc2)cc1[N+](=O)[O-]` (configuration not stated), which Potency [8] is on record?
A: 0.916 µM (active)

Q: What about the Potency [2] of the same compound?
A: 0.515 µM (active)

Q: Which results are given for `C=C1C(=O)OC2/C=C(\CO)CC/C=C(\C=O)C(O)C(OC(=O)C(C)CC)C12` (configuration not stated)?
A: Potency [8]: 5.67 µM (active); Potency [2]: 2.01 µM (active)

Q: For `Cc1sc2c(c1C)C(c1ccc(Cl)cc1)=N[C@@H](CC(=O)Nc1ccc(OCCOCCOCCOCCNc3cccc4c3C(=O)N(C3CCC(=O)NC3=O)C4=O)cc1)c1nnc(C)n1-2` (some centres not stated), which Potency [8] is on record?
A: 4 nM (active) and 10.5 nM (active)

Q: What about the Potency [2] of the same compound?
A: 3.2 nM (active) and 14.8 nM (active)

Q: Which Potency [8] does the source give for `COc1ccc(-n2c(SCCCN3C(=O)c4cccc5cccc(c45)C3=O)nnc2-c2ccncc2)cc1` here?
A: inactive

Q: And the Potency [2]?
A: inactive

Q: Which Potency [8] does the source give for `Cc1nc2ccc(CN(C)c3ccc(C(=O)NC(CCC(=O)O)C(=O)O)s3)cc2c(=O)[nH]1` (configuration not stated) here?
A: 0.0092 µM (active)

Q: What about the Potency [2] of the same compound?
A: 0.0092 µM (active)

Q: Which Potency [8] does the source give for `O=C(Nc1nc2cc(C(F)(F)F)cc(NC3CC3)n2n1)c1cccnc1` here?
A: 2.3 µM (active)

Q: And the Potency [2]?
A: 1.83 µM (active)

Q: With `O=C(NCCCNC(=O)c1ccc[nH]c1=O)c1cc(-c2ccccc2)on1` as the compound, how does the Potency [8] read?
A: 8.33 µM (active)

Q: And the Potency [2]?
A: 9.34 µM (active)

Q: With `CC(=O)OC[C@]12[C@H](OC(C)=O)C(=O)[C@@H]3[C@@H](O)[C@@]14O[C@@]3(C)COC(=O)c1cccnc1[C@@H](C)[C@H](C)C(=O)O[C@@H]([C@H](O)[C@@H]2OC(C)=O)[C@]4(C)O` as the compound, how does the Potency [8] read?
A: 5.41 µM (active)

Q: What about the Potency [2] of the same compound?
A: 5.41 µM (active)

Q: With `COc1cc(C(C)C)c(Oc2cnc(N)nc2N)cc1I` as the compound, how does the Potency [8] read?
A: 16.3 µM (active)

Q: What about the Potency [2] of the same compound?
A: 16.3 µM (active)

Q: For `Cc1[nH]c2ccc(F)cc2c1-c1nc2c3cccnc3c3ncccc3c2[nH]1`, which Potency [8] is on record?
A: 1.21 µM (active)

Q: What about the Potency [2] of the same compound?
A: 1.08 µM (active)

Q: Which Potency [8] does the source give for `Cn1sc(=O)n(Cc2ccccc2)c1=O` here?
A: 7.28 µM (active) and 18.4 µM (active)

Q: And the Potency [2]?
A: 2.58 µM (active) and 11.6 µM (active)

Q: With `CN1CC[C@@H](c2c(O)cc(O)c3c(=O)cc(-c4ccc(C(F)(F)F)cc4Cl)oc23)[C@@H]1CO` as the compound, how does the Potency [8] read?
A: 18.6 µM (active)

Q: And the Potency [2]?
A: 16.6 µM (active)

Q: Which results are given for `C=C1CC[C@@H](O)[C@]2(C)CC[C@H]3C(=C)C(=O)O[C@@H]3[C@@H]12`?
A: Potency [8]: 20.5 µM (active); Potency [2]: 16.3 µM (active)

Q: For `CC[C@@H](C)[C@@H]1OC2(C=C[C@H]1C)C[C@@H]1C[C@H](C/C=C(\C)[C@H](O[C@H]3C[C@H](OC)[C@H](O[C@H]4C[C@H](OC)[C@H](NC(C)=O)[C@H](C)O4)[C@H](C)O3)[C@H](C)/C=C/C=C3\CO[C@H]4[C@H](O)C(C)=C[C@@H](C(=O)O1)[C@@]34O)O2` (some centres not stated), which Potency [8] is on record?
A: 8.01 µM (active)

Q: And the Potency [2]?
A: 5.05 µM (active)

Q: Which results are given for `CCCCCCCCn1cc(CN(CC)CC)c2cc(-c3cnc(N)nc3)ccc21`?
A: Potency [8]: 4.09 µM (active); Potency [2]: 3.25 µM (active)

Q: With `CC(C)C[C@H](NC(=O)CNC(=O)OCc1ccccc1)C(=O)N[C@@H](Cc1ccccc1)C(=O)CCl` (Cbz-Gly-Leu-Phe-CH2Cl) as the compound, how does the Potency [8] read?
A: 7.28 µM (active)

Q: What about the Potency [2] of the same compound?
A: 3.65 µM (active)
